These results are taken from PubChem BioAssay (NCI).

SMILES strings stand for the structures. About 83,000 compounds went through this panel and 20% of them were active in at least one assay; those are over-represented in the sample as a whole.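 Method: cells in 96-well plates; compound added at one concentration; 48 h incubation; percent growth measured; values under 10 scored active.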 Values without a mark were called inactive. Calls of active or inactive are those of the source.

Some test systems named below: NCI-H23 lung; NCI-H226 lung; NCI-H322M lung; HOP-62 NSCLC; NCI-H460 lung; HOP-92 NSCLC; NCI-H522 lung; A549/ATCC NSCLC; 786-0 renal; COLO 205 colon; DU-145 prostate; K-562 leukemia; MALME-3M melanoma; MDA-MB-231 breast; RXF 393 renal; SF-268 CNS; SF-295 CNS; SF-539 CNS; UACC-257 melanoma; M14 melanoma.
Test in all cases: NCI-60 one-dose screen, 48 h (100 = growth as untreated, 0 = no growth, -100 = all killed)
Conditions in all cases: 10 µM unless noted

Consider `CC(=O)Oc1ccc(C(OC(C)=O)OC(C)=O)cc1`, for which the growth in the experiment with NCI-H23 lung was 95.4%; in the experiment with NCI-H226 lung it was 108%; in the experiment with NCI-H322M lung, 98.9%; with HOP-62 NSCLC, 95%; with NCI-H460 lung, 111%; with HOP-92 NSCLC it was 113%. The growth with NCI-H522 lung was 85.4%; in the experiment on A549/ATCC NSCLC, 108%; in the experiment on 786-0 renal, 95.3%; with COLO 205 colon it was 112%; with DU-145 prostate, 103%; with K-562 leukemia it was 89.6%. In addition, the growth in the experiment with MALME-3M melanoma is 105%; with MDA-MB-231 breast it was 114%; with RXF 393 renal, 115%; in the experiment on SF-268 CNS, 93.3%; with SF-295 CNS, 99.1%; in the experiment with SF-539 CNS, 99.7%. Moreover, the growth in the experiment with UACC-257 melanoma was 107%; in the experiment with M14 melanoma, 99.3%.
With `Cl[C@@H]1CCO[C@H](c2cc3ccccc3c3ccccc23)C1`, the growth was 95.5% with NCI-H23 lung; 89.8% in the experiment with NCI-H226 lung; 94.6% with NCI-H322M lung; 98.8% in the experiment with HOP-62 NSCLC; 99% in the experiment with NCI-H460 lung; 89.1% in the experiment on HOP-92 NSCLC. The growth with NCI-H522 lung was 82.6%; in the experiment on A549/ATCC NSCLC it was 93.6%; with 786-0 renal, 88.7%; with COLO 205 colon, 104%; with DU-145 prostate, 102%; in the experiment with K-562 leukemia, 95.5%. The growth in the experiment on MALME-3M melanoma was 106%; in the experiment on MDA-MB-231 breast, 90.2%; with RXF 393 renal, 98.8%; in the experiment with SF-268 CNS it was 97.9%; in the experiment on SF-295 CNS, 96.4%; in the experiment with SF-539 CNS it was 95%. Moreover, the growth in the experiment on UACC-257 melanoma was 93.4%; with M14 melanoma it was 95.3%.
As for `CCOC(=O)c1noc2c1CCc1c-2cn(Cc2ccc(OC)cc2)c1-c1cc(OC)c(OC)c(OC)c1`, the growth with NCI-H23 lung was 42.9%; in the experiment on NCI-H226 lung, 40.8%; in the experiment on NCI-H322M lung, 52.2%; with HOP-62 NSCLC it was 22.8%; in the experiment on NCI-H460 lung it was 8.9% (active); with HOP-92 NSCLC, 63.4%. Also, the growth with NCI-H522 lung is 3.83% (active); with A549/ATCC NSCLC, 43.5%; in the experiment with 786-0 renal it was 34.7%; in the experiment on COLO 205 colon, 1.98% (active); in the experiment on DU-145 prostate, 24.5%; in the experiment on K-562 leukemia, 7.62% (active). In addition, the growth in the experiment on MALME-3M melanoma was 76.9%; in the experiment with MDA-MB-231 breast, -1.46% (active); with RXF 393 renal it was 11.7%; in the experiment on SF-268 CNS, 41.5%; with SF-295 CNS, 21.2%; in the experiment with SF-539 CNS, -10.4% (active). For the same molecule, the growth in the experiment with UACC-257 melanoma is 54.3%; in the experiment on M14 melanoma, 3.01% (active).
Regarding `O=C(Nc1ccc(-n2ccc3c(NC(=O)c4ccccc4)nccc32)cc1)c1ccc(Cl)c(C(F)(F)F)c1`, the growth was 64% in the experiment with NCI-H23 lung; 69.9% in the experiment with NCI-H226 lung; 66.1% in the experiment on NCI-H322M lung; 53.9% in the experiment on HOP-62 NSCLC; -67% (active) in the experiment on NCI-H460 lung; 46.5% in the experiment on HOP-92 NSCLC. For the same molecule, the growth with NCI-H522 lung was -0.6% (active); in the experiment with A549/ATCC NSCLC it was -29.9% (active); in the experiment on 786-0 renal it was 22.9%; in the experiment with COLO 205 colon, 37.2%; in the experiment with DU-145 prostate, 23.6%; in the experiment with K-562 leukemia, -31.6% (active). Also, the growth with MALME-3M melanoma was 57.9%; in the experiment with MDA-MB-231 breast it was 55.8%; in the experiment on RXF 393 renal it was 18.4%; in the experiment on SF-268 CNS it was 28.7%; in the experiment on SF-295 CNS, 25.3%; in the experiment with SF-539 CNS, 24.1%. Also, the growth was 58.8% in the experiment on UACC-257 melanoma and 31.5% with M14 melanoma.
Regarding `O=C(Nc1cccc(-n2ccc3c(NC(=O)c4ccccc4)ncnc32)c1)Nc1ccc(Cl)c(C(F)(F)F)c1`, the growth was 31.9% in the experiment on NCI-H23 lung; 55.1% in the experiment with NCI-H226 lung; 60.2% in the experiment on NCI-H322M lung; 56.8% with HOP-62 NSCLC; 14.4% in the experiment with NCI-H460 lung; 29.2% with HOP-92 NSCLC. The growth in the experiment on NCI-H522 lung is 11.8%; in the experiment with A549/ATCC NSCLC, 28.3%; with 786-0 renal it was 53.2%; in the experiment on COLO 205 colon, 20.9%; in the experiment with DU-145 prostate, 42.2%; with K-562 leukemia it was 13.6%. Besides, the growth with MALME-3M melanoma was 46.5%; in the experiment on MDA-MB-231 breast, 42.3%; in the experiment on RXF 393 renal it was 14.6%; with SF-268 CNS, 38.1%; with SF-295 CNS, 14.2%; in the experiment with SF-539 CNS, 39.1%. Also, the growth in the experiment on UACC-257 melanoma was 36%; with M14 melanoma, 28.1%.
`c1ccc([Se]CCCN2CCN(CCC[Se]c3ccccc3)CC2)cc1`: the growth is 106% with NCI-H23 lung; 116% with NCI-H226 lung; 121% in the experiment on NCI-H322M lung; 94.5% with HOP-62 NSCLC; 103% in the experiment with NCI-H460 lung; 87.3% with HOP-92 NSCLC. In addition, the growth in the experiment on NCI-H522 lung is 119%; in the experiment with A549/ATCC NSCLC, 108%; in the experiment on 786-0 renal it was 96.4%; with COLO 205 colon, 135%; in the experiment on DU-145 prostate, 109%; with K-562 leukemia, 129%. In addition, the growth in the experiment with MALME-3M melanoma was 123%; in the experiment on MDA-MB-231 breast, 98.8%; in the experiment with RXF 393 renal, 44.6%; in the experiment with SF-268 CNS it was 109%; in the experiment with SF-295 CNS it was -58.4% (active); in the experiment on SF-539 CNS, 112%. Besides, the figures for the growth with UACC-257 melanoma and in the experiment with M14 melanoma were 104% and 90.3%, respectively.
On to `Cc1cccc(Cc2cnc(NC(=O)CCc3ccc(C)o3)s2)c1`, for which the growth was 35.3% with NCI-H23 lung; 35.1% in the experiment with NCI-H226 lung; 45.9% in the experiment on NCI-H322M lung; 47.5% in the experiment on HOP-62 NSCLC; 4.15% (active) in the experiment with NCI-H460 lung; 64.9% with HOP-92 NSCLC. For the same molecule, the growth is 4.74% (active) in the experiment with NCI-H522 lung; 26.1% in the experiment on A549/ATCC NSCLC; 29.8% in the experiment with 786-0 renal; -9.57% (active) in the experiment on COLO 205 colon; 18.8% in the experiment on DU-145 prostate; 6.63% (active) in the experiment with K-562 leukemia. Further, the growth is 82.8% in the experiment with MALME-3M melanoma; 15.4% with MDA-MB-231 breast; 8.05% (active) in the experiment on RXF 393 renal; 38% in the experiment on SF-268 CNS; 10.4% in the experiment with SF-295 CNS; 2.41% (active) in the experiment on SF-539 CNS. Besides, the growth in the experiment with UACC-257 melanoma is 79.6%; in the experiment on M14 melanoma, 11.5%.
As for `COc1ccc(/C=C/C(=O)c2ccc(-n3cc(CN4CCN(c5cc6c(cc5F)c(=O)c(C(=O)O)cn6C5CC5)CC4)nn3)cc2)cc1OC`, the growth is 50.6% with NCI-H23 lung; 32.4% in the experiment on NCI-H226 lung; 52.6% in the experiment with NCI-H322M lung; 38.7% in the experiment on HOP-62 NSCLC; 53.1% in the experiment with NCI-H460 lung; 81.6% with HOP-92 NSCLC. Further, the growth is 49.5% with NCI-H522 lung; 15.7% in the experiment on A549/ATCC NSCLC; 43.7% in the experiment with 786-0 renal; 60.9% in the experiment with COLO 205 colon; 45.8% in the experiment on DU-145 prostate; 7.81% (active) with K-562 leukemia. Moreover, the growth with MALME-3M melanoma is 57.5%; with MDA-MB-231 breast, 55.4%; in the experiment on RXF 393 renal it was 4.51% (active); in the experiment with SF-268 CNS, 59.5%; with SF-295 CNS, 67.5%; in the experiment with SF-539 CNS, 7.09% (active). Moreover, the results for the growth in the experiment on UACC-257 melanoma and in the experiment on M14 melanoma were 62% and 28.2%, respectively.
